Screening data: PubChem, National Center for Advancing Translational Sciences (NCATS)
HTT cytoprotect: qHTS Multiplex Assay to Identify Dual Action Probes in a Cell Model of Huntington: Cytoprotection (ATP) | PC12 HTT-Q103 induced, cytoprotection, ATP luminescence, 40 h | Potency, µM (series often up to 56.4 µM), usual class: activators | actives 0.14% (n = 230,000) | AID 1471, 2008; further: nearly all actives have a fitted effect of over 45% in size
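Rat PC12, Q103 Htt exon1-GFP fusion, ecdysone promoter; tebufenozide inducer 100 nM final; compound titration; qHTS, 1500 cells/well; ATPlite luminescent read.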
HTT aggregate: qHTS Multiplex Assay to Identify Dual Action Probes in a Cell Model of Huntington: Aggregate Formation (GFP); PC12 HttQ103-GFP aggregates, Acumen cytometry, 40 h; Potency, µM (titrated, usually from 46.1 µM), usual class: inhibitors; actives 1.1% (n = 220,000); AID 1688, 2009; further: nearly all actives have a fitted effect of over 60% in size
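Aggregate formation scored by laser-scanning cytometer (488 excitation, 500–530 emission) in lysed PC12 cells expressing Q103-GFP after 100 nM tebufenozide induction; library tested in dose series, with ATPLite reagent added in the multiplex.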
PNC assembly inh: High Content Assay for Compounds that inhibit the Assembly of the Perinucleolar Compartment. PC3M PTB-GFP, PNC prevalence imaging, 16 h; stronger effect = lower value. activity change (PNC), negative = inhibition, % at 10 µM. actives 3.1% (n = 140,000);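 active means readout at or below -70, meaning at least 70% loss of cells showing the perinucleolar compartment, a nuclear body marking cancer cells; inconclusive means readout between -30 and a set limit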
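Read-out is percentage of cells bearing a perinucleolar compartment, from automated 20x imaging of fixed, Hoechst-stained PC3M PTB-GFP cells. Cells were seeded 4 h, then exposed 16 h to compound (23 nl of library stock) in duplicate plates.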
Large screens that a line does not name were inactive. This excerpt belongs to a sample that is enriched for hits. Unless noted, the call rests on the fitted dose curve; in most records, active means well fitted curve in the direction sought with a large enough effect; inconclusive means small, poorly fitted or top-dose-only effect, or another doubt; inactive means no such curve, though single readings can be large; an effect the other way counts as inactive or inconclusive.

O=C(Nc1ccccc1)Nc1ccc2snnc2c1	HTT aggregate 11µM, PNC assembly inh inconclusive
CCN(CC)S(=O)(=O)c1ccc2c3c(cccc13)C(=O)N2	HTT aggregate 1.6µM
COc1c(O)c2c(=O)cc(OC)c3c4c(OC)cc(=O)c5c(O)c(OC)c(C[C@@H](C)OC(=O)c6ccccc6)c(c(c1C[C@@H](C)OC(=O)Oc1ccc(O)cc1)c23)c54	none (no result: HTT aggregate, PNC assembly inh)
CCOC(=O)c1[nH]c(C)c(C(=O)Nc2cc(OC)ccc2OC)c1C	PNC assembly inh -107
COc1ccc2nc(NC(=O)CSc3nc(C)cc(C)n3)sc2c1	none
CC(C)Oc1ccc(/C=N/NC(=O)C2CCCN2S(=O)(=O)c2ccc(Cl)cc2)cc1 (configuration not stated)	none
CC(=O)NN1C(=O)c2ccccc2NC1c1ccc([N+](=O)[O-])o1 (configuration not stated)	HTT aggregate inconclusive (no result: PNC assembly inh)
O=C(NCC(c1cccs1)N1CCOCC1)c1ccc(Cl)s1 (configuration not stated)	PNC assembly inh inconclusive
C=C(C)CNC(=O)CCc1nnc(C2(c3ccc(Cl)cc3)CCC2)o1	none (no result: PNC assembly inh)
O=C(Cc1noc2ccccc12)Nc1ccc2ccccc2c1	none
Cc1c(C(=O)NCc2ccc3c(c2)OCO3)sc2nc(-c3ccc(F)cc3)cn12	HTT aggregate 0.89µM
Cc1ccc(-n2cccc2C(=S)N=P(N(C)C)(N(C)C)N(C)C)cc1	HTT aggregate inconclusive
COc1cccc(/C=N/NC(=O)c2ccc(-c3ccccc3)cc2)c1O	HTT aggregate inconclusive
Cc1ccc(OCCOCCN(C)C)c(Cl)c1	PNC assembly inh -96
COC(=O)c1c(NC(=O)c2ccoc2C)sc2c1CCC2	PNC assembly inh -109.2
Cc1cccc(-n2c(O)c(C=Nc3ccccc3)c3ccccc3c2=O)n1	none (no result: PNC assembly inh)
CCC(C)C(NC(=O)c1ccccc1NC(=O)c1ccccc1)C(=O)N1CCOCC1 (configuration not stated)	none
COc1cc2c3nnc(-c4ccccc4)c-3cn(Cc3ccccc3F)c2cc1OC	none (no result: PNC assembly inh)
S=C1NNC2(NN1)C1CC3CC(C1)CC2C3	PNC assembly inh -100
O=C(NNC(=O)c1ccc2ccccc2c1O)c1ccccc1Cl	HTT aggregate 32µM
C=CCn1c(COc2ccccc2)nnc1SCC(=O)N/N=C/c1cc(Cl)ccc1O	HTT aggregate 7.9µM
COc1ccc(C(C#N)N2CCCCC2)cc1OC (configuration not stated)	none
CCCc1nc2oc3c(NCC4CCCO4)ncnc3c2c2c1COC(C)(C)C2 (configuration not stated)	PNC assembly inh inconclusive
COCc1cc(C)nc2sc(C(=O)NCCO)c(-n3cccc3)c12	none (no result: PNC assembly inh)
Cc1cc(C)c(S(=O)(=O)N(CC(=O)O)C2CCCCC2)c(C)c1	PNC assembly inh -97
COc1cc(C(=O)Nc2ccc(O)cc2)ccc1OC(C)=O	none
CCN1CCc2c(sc(NC(=S)NC(=O)c3ccco3)c2C(N)=O)C1	none (no result: PNC assembly inh)
O=C(CN1CCc2ccccc2C1)c1cccs1	PNC assembly inh inconclusive
CN1/C(=C\C(=O)c2cccs2)Sc2ccccc21	HTT aggregate 15.8µM, PNC assembly inh inconclusive
CCOc1ccc(NC(=O)c2nccnc2CO)cc1	none
COc1ccc(-n2c(SCC(=O)Nc3nccs3)nnc2-c2ccoc2C)cc1	none
CC(C)(C)C(C(Oc1ccc(Cl)cc1)n1cncn1)n1nnnc1C(c1cccc(Cl)c1)N1CCCCC1 (configuration not stated)	HTT aggregate inconclusive
Cc1ccc(C)c(N2CCN(C(=O)C(Cc3ccccc3)n3cccc3)CC2)c1 (configuration not stated)	HTT aggregate inconclusive
CC(=O)c1cc(Cc2csc(C(C)=O)c2)cs1	PNC assembly inh -100
COc1cccc(-n2nc(C(N)=O)c(O)cc2=O)c1	none (no result: PNC assembly inh)
CC1=CC=CC2=NC(=O)CC(C)(C(=O)O)N12 (configuration not stated)	none (no result: PNC assembly inh)
Oc1c([C@H](Nc2ccccn2)c2ccccc2)ccc2cccnc12	none (no result: HTT aggregate, PNC assembly inh)
O=C(O)CCC(=O)NCc1c(Cl)cccc1Sc1ccc(Cl)cc1	none (no result: PNC assembly inh)
COc1ccc(S(=O)(=O)N(C)c2ccc(OCC(=O)Nc3cc(C)on3)cc2)cc1	HTT cytoprotect inconclusive, PNC assembly inh -97
COC(=O)c1c(C)[nH]c(C(=O)N2CCN(c3ccc(OC)cc3)CC2)c1C	none (no result: PNC assembly inh)
O=C(O)CN1CCCC1=Nc1ccccc1	none
